In the supplement of paper PMC10849652:
Of roughly 7,900 targets only a part is listed; those with a hit were picked by preference. About 0.6% of all pairs of compound and target were hits.

What was measured:
Experiment in all cases: log2 fold change, soluble protein after heating vs DMSO (PISA); higher = thermal stabilisation; K562 cells, 10 uM, 30 min; active = over 0.2 and 3.5 SD of the protein, either way, in both replicates (recomputed)
[1] = compound: CC[C@@H]1C(=O)N(C)c2cnc(Nc3ccc(C(=O)NC4CCN(C)CC4)cc3OC)nc2N1C1CCCC1
Summary of the method: (§1)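 K562 cells (2×10^6 cells/mL) were treated with 10 μM compound for 30 min, and aliquots were heated for 3 min over 48°C-58°C. Pooled aliquots were extracted in PBS with 0.5% NP-40 at 4°C, and the supernatant after 21,000xg for 90 min was measured by TMTpro 16plex LC-MS/MS with channel sums equalised. Reported thermal stability, relative to control samples and from duplicates, is a log2 fold change.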

volasertib = compound: CC[C@@H]1C(=O)N(C)c2cnc(Nc3ccc(C(=O)N[C@H]4CC[C@H](N5CCN(CC6CC6)CC5)CC4)cc3OC)nc2N1C(C)C [volasertib]
Summary of the method: as §1

[2] = compound: CC[C@H](C)N1C=C(C2=C(C=C(C=C21)C3=CN=C(C=C3)N4CCNCC4)C(=O)NCC5=C(C=C(NC5=O)C)C)C
Summary of the method: as §1

epoxomicin = compound: CC[C@H](C)[C@@H](C(=O)N[C@@H]([C@@H](C)O)C(=O)N[C@@H](CC(C)C)C(=O)[C@]1(CO1)C)NC(=O)[C@H]([C@@H](C)CC)N(C)C(=O)C [epoxomicin]
Summary of the method: as §1

[3] = compound: CCn1c(C(=O)N(C2CC2)C2CC2)cc2c3c(ncn3C)c(Nc3cc(C)n(C)n3)nc21
Summary of the method: as §1

[4] = compound: CCn1cc(-c2ccnc3[nH]c(-c4cccc(CN(C)C)c4)cc23)c(-c2ccc(NC(=O)N(C)C)cc2)n1
Summary of the method: as §1

[5] = compound: CN(C)CC(=O)Nc1ccc2[nH]c(=O)c3ccccc3c2c1
Summary of the method: as §1

rosiglitazone = compound: CN(CCOC1=CC=C(C=C1)C[C@H]2C(=O)NC(=O)S2)C3=CC=CC=N3 (racemic) [rosiglitazone]
Summary of the method: as §1

[6] = compound: CN1C2=C(C3=C1C(=O)N(N=C3)CC4=CC(=CC=C4)N)SC(=C2)S(=O)C
Summary of the method: as §1

[7] = compound: CN1CCC(CNc2ccc3ncc(-c4cccc(OC(F)(F)F)c4)n3n2)CC1
Summary of the method: as §1

saracatinib = compound: CN1CCN(CCOc2cc(OC3CCOCC3)c3c(Nc4c(Cl)ccc5c4OCO5)ncnc3c2)CC1 [saracatinib]
Summary of the method: as §1

sotrastaurin = compound: CN1CCN(c2nc(C3=C(c4c[nH]c5ccccc45)C(=O)NC3=O)c3ccccc3n2)CC1 [sotrastaurin]
Summary of the method: as §1

alvocidib = compound: CN1CC[C@H](c2c(O)cc(O)c3c(=O)cc(-c4ccccc4Cl)oc23)[C@H](O)C1 [alvocidib]
Summary of the method: as §1

Tubastatin A = compound: CN1CCc2c(c3ccccc3n2Cc2ccc(C(=O)NO)cc2)C1 [Tubastatin A]
Summary of the method: as §1

[8] = compound: CNC(=O)C1=CC=CC=C1NC2=NC(=NC=C2Cl)NC3=C(C=C(C=C3)N4CCOCC4)OC
Summary of the method: as §1

defactinib = compound: CNC(=O)c1ccc(Nc2ncc(C(F)(F)F)c(NCc3nccnc3N(C)S(C)(=O)=O)n2)cc1 [defactinib]
Summary of the method: as §1

rucaparib = compound: CNCc1ccc(-c2[nH]c3cc(F)cc4c3c2CCNC4=O)cc1 [rucaparib]
Summary of the method: as §1

[9] = compound: CNc1nc(-c2ccc3c(N)n[nH]c3c2)cc(N2C[C@@H](C(=O)NC3CCCCC3)CC[C@H]2C)n1
Summary of the method: as §1

encorafenib = compound: COC(=O)N[C@@H](C)CNc1nccc(-c2cn(C(C)C)nc2-c2cc(Cl)cc(NS(C)(=O)=O)c2F)n1 [encorafenib]
Summary of the method: as §1

[10] = compound: COC(=O)[C@H](CCSC)NC(=O)C1=C(C=C(C=C1)NC[C@H](CS)N)C2=CC=CC=C2
Summary of the method: as §1

Measured: log2 fold change

USP14 (UniProt P54578)
UniProt P54578, sequence (P54578 whole entry, looked up): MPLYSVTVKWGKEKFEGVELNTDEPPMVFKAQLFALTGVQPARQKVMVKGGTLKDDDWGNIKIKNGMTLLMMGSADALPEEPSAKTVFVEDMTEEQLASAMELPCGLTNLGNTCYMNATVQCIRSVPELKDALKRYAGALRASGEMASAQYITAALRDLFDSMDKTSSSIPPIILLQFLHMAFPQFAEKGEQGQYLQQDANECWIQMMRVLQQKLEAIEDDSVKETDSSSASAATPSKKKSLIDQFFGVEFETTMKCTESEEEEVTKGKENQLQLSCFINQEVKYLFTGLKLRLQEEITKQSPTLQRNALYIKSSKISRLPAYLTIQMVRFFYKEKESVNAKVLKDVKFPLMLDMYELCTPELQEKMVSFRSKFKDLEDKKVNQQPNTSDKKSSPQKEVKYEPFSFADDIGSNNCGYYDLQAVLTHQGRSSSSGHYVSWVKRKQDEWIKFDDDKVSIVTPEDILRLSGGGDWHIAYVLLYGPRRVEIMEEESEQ
inactive: [1] -0.08 | volasertib -0.197 | [2] 0.053 | epoxomicin 0.106 | [3] -0.005 | [4] -0.011 | [5] 0.003 | rosiglitazone 0.007 | [6] -0.082 | [7] -0.072 | saracatinib -0.007 | sotrastaurin -0.013 | alvocidib -0.047 | Tubastatin A 0.033 | [8] 0.012 | defactinib -0.064 | rucaparib -0.025 | [9] -0.01 | encorafenib 0.044 | [10] -0.021

WDR4 (UniProt P57081)
inactive: [1] -0.031 | volasertib -0.072 | [2] 0.025 | epoxomicin 0.074 | [3] -0.03 | [4] -0.06 | [5] 0.022 | rosiglitazone 0.177 | [6] -0.08 | [7] -0.114 | saracatinib 0.008 | sotrastaurin 0.071 | alvocidib -0.068 | Tubastatin A 0.018 | [8] -0.022 | defactinib -0.027 | rucaparib -0.079 | [9] 0.024 | encorafenib 0.041 | [10] -0.033

TMEM161B (UniProt Q8NDZ6)
inactive: [1] -0.028 | volasertib -0.038 | [2] 0.062 | epoxomicin 0.058 | [3] 0.01 | [4] 0.02 | [5] 0.079 | rosiglitazone 0.028 | [6] -0.068 | [7] -0.186 | saracatinib 0.048 | sotrastaurin 0.037 | alvocidib -0.037 | Tubastatin A -0.007 | [8] -0.043 | defactinib -0.061 | rucaparib 0.013 | [9] -0.049 | encorafenib -0.023 | [10] -0.05

USP24 (UniProt Q9UPU5)
UniProt Q9UPU5, sequence (Q9UPU5 whole entry, looked up): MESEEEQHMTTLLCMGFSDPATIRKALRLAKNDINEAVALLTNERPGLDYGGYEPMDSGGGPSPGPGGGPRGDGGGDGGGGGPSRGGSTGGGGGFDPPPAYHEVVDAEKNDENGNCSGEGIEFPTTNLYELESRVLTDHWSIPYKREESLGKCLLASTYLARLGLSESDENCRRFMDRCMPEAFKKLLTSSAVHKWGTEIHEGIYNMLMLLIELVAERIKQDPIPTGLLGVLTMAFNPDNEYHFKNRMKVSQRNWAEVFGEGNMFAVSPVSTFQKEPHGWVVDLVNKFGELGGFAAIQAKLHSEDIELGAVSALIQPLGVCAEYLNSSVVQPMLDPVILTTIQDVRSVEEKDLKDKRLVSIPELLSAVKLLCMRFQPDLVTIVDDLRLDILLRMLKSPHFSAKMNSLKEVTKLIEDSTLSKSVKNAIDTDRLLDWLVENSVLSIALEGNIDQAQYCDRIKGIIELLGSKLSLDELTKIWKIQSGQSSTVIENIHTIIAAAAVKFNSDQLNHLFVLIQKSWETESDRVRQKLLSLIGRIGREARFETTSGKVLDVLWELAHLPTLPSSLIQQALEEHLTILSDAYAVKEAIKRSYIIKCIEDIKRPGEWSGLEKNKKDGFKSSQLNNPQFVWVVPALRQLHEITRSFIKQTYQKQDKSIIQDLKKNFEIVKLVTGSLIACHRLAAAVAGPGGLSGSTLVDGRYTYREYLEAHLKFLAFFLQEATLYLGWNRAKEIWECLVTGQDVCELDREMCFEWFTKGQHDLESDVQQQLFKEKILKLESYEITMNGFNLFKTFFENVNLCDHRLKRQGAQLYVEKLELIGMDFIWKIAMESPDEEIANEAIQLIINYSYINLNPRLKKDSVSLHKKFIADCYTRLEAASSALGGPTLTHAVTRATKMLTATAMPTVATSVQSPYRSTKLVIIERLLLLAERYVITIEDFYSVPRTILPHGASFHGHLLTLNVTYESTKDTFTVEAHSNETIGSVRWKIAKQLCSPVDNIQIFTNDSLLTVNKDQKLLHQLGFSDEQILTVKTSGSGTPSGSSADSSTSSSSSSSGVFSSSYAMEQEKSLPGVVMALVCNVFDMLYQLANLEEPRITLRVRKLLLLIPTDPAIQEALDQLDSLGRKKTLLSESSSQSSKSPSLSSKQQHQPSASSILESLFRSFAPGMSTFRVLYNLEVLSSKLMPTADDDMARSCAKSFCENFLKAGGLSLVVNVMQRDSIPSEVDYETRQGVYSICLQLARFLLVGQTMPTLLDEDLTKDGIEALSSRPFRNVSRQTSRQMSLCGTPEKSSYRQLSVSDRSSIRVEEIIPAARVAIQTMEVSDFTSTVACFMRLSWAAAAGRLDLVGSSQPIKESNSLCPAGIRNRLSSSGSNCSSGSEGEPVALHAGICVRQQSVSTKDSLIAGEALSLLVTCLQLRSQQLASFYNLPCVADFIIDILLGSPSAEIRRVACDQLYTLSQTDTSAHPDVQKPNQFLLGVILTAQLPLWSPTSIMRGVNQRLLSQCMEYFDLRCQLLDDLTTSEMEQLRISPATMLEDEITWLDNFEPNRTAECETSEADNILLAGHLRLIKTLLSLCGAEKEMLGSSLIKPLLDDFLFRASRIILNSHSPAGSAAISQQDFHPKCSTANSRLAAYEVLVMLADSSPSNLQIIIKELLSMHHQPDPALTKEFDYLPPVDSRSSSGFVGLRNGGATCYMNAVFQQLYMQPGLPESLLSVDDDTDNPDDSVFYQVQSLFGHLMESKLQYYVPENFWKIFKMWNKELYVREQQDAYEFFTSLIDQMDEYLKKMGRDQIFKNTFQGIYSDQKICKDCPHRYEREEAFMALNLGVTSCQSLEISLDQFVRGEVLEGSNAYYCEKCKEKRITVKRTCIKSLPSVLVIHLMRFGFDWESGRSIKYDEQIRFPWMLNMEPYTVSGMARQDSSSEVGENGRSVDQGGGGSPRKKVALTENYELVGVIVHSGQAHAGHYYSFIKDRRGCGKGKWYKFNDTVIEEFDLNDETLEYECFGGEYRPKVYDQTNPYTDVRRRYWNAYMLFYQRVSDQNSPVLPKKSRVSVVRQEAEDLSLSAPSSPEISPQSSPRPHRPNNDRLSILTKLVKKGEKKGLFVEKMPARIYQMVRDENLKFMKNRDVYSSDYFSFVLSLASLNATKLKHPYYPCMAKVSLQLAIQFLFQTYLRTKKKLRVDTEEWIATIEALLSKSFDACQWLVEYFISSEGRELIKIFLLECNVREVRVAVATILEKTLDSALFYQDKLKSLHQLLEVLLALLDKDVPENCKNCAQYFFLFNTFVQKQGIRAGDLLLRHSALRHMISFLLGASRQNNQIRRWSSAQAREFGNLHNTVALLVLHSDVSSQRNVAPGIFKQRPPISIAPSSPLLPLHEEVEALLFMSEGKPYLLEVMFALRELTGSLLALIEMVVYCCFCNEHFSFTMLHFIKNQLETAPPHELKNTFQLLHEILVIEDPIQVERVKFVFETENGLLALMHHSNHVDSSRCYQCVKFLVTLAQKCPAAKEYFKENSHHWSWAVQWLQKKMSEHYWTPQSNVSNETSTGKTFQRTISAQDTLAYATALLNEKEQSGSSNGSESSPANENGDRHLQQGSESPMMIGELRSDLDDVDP
inactive: [1] -0.04 | volasertib -0.1 | [2] -0.047 | epoxomicin 0.073 | [3] -0.072 | [4] -0.062 | [5] 0.055 | rosiglitazone -0.025 | [6] -0.123 | [7] 0.137 | saracatinib 0.033 | sotrastaurin 0.092 | alvocidib -0.061 | Tubastatin A -0.143 | [8] 0.034 | defactinib -0.079 | rucaparib -0.03 | [9] 0.278 | encorafenib 0.048 | [10] -0.034

WDR61 (UniProt Q9GZS3)
inactive: [1] 0.067 | volasertib 0.102 | [2] 0.035 | epoxomicin -0.029 | [3] 0.011 | [4] 0.035 | [5] -0.011 | rosiglitazone 0.095 | [6] -0.066 | saracatinib -0.011 | sotrastaurin 0.064 | alvocidib -0.051 | Tubastatin A -0.011 | [8] -0.005 | defactinib -0.012 | rucaparib -0.012 | [9] -0.007 | encorafenib -0.028 | [10] 0.031
active: [7] -0.247

TMEM161A (UniProt Q9NX61)
active: volasertib -0.477
inactive: [1] 0.033 | [2] -0.08 | epoxomicin 0.049 | [3] 0.034 | [4] 0.014 | [5] -0.009 | rosiglitazone 0.088 | [6] -0.026 | [7] -0.265 | saracatinib 0.011 | sotrastaurin 0.027 | alvocidib -0.027 | Tubastatin A 0.039 | [8] -0.108 | defactinib 0.03 | rucaparib -0.106 | [9] -0.029 | encorafenib 0.106 | [10] 0.058

VPS35L (UniProt Q7Z3J2)
UniProt Q7Z3J2, sequence (Q7Z3J2 whole entry, looked up): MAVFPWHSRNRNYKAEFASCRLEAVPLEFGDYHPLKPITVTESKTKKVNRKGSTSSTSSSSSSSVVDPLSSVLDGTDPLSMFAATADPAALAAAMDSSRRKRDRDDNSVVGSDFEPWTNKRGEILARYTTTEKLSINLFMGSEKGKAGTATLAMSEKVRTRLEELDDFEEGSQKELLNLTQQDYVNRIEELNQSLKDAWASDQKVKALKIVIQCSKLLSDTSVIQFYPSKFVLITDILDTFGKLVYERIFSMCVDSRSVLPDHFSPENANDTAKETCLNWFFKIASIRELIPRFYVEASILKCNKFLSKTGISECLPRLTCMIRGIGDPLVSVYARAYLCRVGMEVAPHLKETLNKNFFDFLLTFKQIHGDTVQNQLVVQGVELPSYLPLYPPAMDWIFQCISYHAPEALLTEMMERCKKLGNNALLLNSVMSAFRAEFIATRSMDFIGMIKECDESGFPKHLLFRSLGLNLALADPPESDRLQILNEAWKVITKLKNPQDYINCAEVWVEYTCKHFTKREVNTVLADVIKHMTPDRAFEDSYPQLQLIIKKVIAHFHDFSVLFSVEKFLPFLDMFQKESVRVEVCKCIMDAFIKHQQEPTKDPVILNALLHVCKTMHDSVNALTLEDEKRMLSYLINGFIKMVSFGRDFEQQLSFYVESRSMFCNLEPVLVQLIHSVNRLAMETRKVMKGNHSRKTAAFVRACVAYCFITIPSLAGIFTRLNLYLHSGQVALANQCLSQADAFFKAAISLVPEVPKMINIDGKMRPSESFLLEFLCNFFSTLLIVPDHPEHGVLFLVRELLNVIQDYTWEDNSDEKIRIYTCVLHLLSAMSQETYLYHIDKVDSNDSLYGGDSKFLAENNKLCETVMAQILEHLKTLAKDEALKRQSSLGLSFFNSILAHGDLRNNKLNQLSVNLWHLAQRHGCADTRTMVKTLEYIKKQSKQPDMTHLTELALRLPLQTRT
active: volasertib -0.365
inactive: [1] 0.021 | [2] -0.038 | epoxomicin 0.003 | [3] -0.014 | [4] 0.071 | [5] 0.005 | rosiglitazone 0.072 | [6] -0.076 | [7] -0.099 | saracatinib 0.013 | sotrastaurin -0.141 | alvocidib 0.17 | Tubastatin A -0.015 | [8] -0.016 | defactinib -0.081 | rucaparib 0.018 | [9] 0.045 | encorafenib -0.001 | [10] -0.037

TRIP10 isoform 2 (UniProt Q15642)
UniProt Q15642, sequence (Q15642 whole entry, looked up): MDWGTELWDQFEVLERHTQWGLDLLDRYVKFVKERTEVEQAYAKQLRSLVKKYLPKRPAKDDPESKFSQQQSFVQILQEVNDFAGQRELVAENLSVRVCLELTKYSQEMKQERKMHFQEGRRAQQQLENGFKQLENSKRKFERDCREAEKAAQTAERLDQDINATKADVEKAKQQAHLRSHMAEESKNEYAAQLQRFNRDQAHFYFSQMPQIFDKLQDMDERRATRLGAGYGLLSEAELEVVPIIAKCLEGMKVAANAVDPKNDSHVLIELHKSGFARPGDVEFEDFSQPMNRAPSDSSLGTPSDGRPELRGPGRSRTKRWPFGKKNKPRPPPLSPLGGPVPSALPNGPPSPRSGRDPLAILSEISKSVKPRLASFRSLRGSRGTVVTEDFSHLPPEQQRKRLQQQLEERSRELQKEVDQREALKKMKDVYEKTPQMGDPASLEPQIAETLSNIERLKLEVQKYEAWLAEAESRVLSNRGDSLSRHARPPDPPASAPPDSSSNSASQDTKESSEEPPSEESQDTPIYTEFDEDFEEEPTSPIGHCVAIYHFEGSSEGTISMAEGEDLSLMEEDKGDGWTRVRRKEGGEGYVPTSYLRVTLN
inactive: [1] -0.033 | volasertib -0.276 | [2] -0.018 | epoxomicin -0.285 | [3] -0.073 | [4] -0.101 | [5] -0.18 | rosiglitazone -0.012 | [6] 0.045 | [7] -0.075 | saracatinib 0.021 | sotrastaurin 0.151 | alvocidib 0 | Tubastatin A 0.051 | [8] -0.258 | defactinib -0.196 | rucaparib 0.071 | [9] -0.081 | encorafenib -0.147 | [10] -0.246

WASHC3 (UniProt Q9Y3C0)
UniProt Q9Y3C0, sequence (Q9Y3C0 whole entry, looked up): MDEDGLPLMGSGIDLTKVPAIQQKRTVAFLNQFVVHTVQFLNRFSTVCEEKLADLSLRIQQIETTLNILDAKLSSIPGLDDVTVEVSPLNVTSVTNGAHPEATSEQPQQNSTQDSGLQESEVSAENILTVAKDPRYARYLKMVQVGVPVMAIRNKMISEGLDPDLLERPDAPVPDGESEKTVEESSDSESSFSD
inactive: [1] -0.015 | volasertib -0.066 | [2] -0.058 | epoxomicin 0.067 | [3] -0.025 | [4] 0.007 | [5] -0.002 | rosiglitazone 0.026 | [6] -0.03 | saracatinib 0.055 | sotrastaurin 0.026 | alvocidib 0.077 | Tubastatin A 0.054 | [8] 0.004 | defactinib -0.02 | rucaparib -0.022 | [9] -0.02 | encorafenib -0.005 | [10] 0.008
active: [7] -0.245
